# Experimental data taken from article PMC5540273 (PLoS ONE, 2017).
# Where “and” joins values, the source holds several entries; their conditions need not be identical. Equal entries are not always repeated. Where two headings read alike, the source gives them in different places.
# How the values were obtained:
# [1] = test system: RIPK1; details: concentration: 1 μM, replicates: in singlicate, n = 1
# [2] = test system: RIPK2; details: concentration: 1 μM, replicates: in singlicate, n = 1
# [3] = test system: RIPK4; details: concentration: 1 μM, replicates: in singlicate, n = 1
# [4] = test system: RIPK5; details: concentration: 1 μM, replicates: in singlicate, n = 1
# [5] = test system: ROCK1; details: concentration: 1 μM, replicates: in singlicate, n = 1
# [6] = test system: ROCK2; details: concentration: 1 μM, replicates: in singlicate, n = 1
# [7] = test system: ROS1; details: concentration: 1 μM, replicates: in singlicate, n = 1
# [8] = test system: RPS6KA4(Kin.Dom.1-N-terminal); details: concentration: 1 μM, replicates: in singlicate, n = 1
# [9] = test system: RPS6KA4(Kin.Dom.2-C-terminal); details: concentration: 1 μM, replicates: in singlicate, n = 1
# [10] = test system: RPS6KA5(Kin.Dom.1-N-terminal); details: concentration: 1 μM, replicates: in singlicate; n = 1
# 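Also: KINOMEscan kinase panel screen.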
Compound,%Inh [1] [%],%Inh [2] [%],%Inh [3] [%],%Inh [4] [%],%Inh [5] [%],%Inh [6] [%],%Inh [7] [%],%Inh [8] [%],%Inh [9] [%],%Inh [10] [%],%Inh ([1]; 1 µM),%Inh ([2]; 1 µM),%Inh ([3]; 1 µM),%Inh ([4]; 1 µM),%Inh ([5]; 1 µM),%Inh ([6]; 1 µM),%Inh ([7]; 1 µM),%Inh ([8]; 1 µM),%Inh ([9]; 1 µM)
CNc1nccc(-c2c(-c3ccc(F)cc3)ncn2C2CCN(C)CC2)n1 [SB-222903],3,40,0,2,56,0,0,15,0,0,–,–,–,–,–,–,–,–,–
N#Cc1ccc(Oc2ccc(Nc3ncnc4cc[nH]c34)cc2Cl)cc1,2,26,0,6,2,0,0,0,8,20,–,–,–,–,–,–,–,–,–
Cc1cccc(-c2nc(Nc3ccc4[nH]nnc4c3)c3ccccc3n2)n1 [GW867587],0,0,0,0,49,0,0,0,0,0,–,–,–,–,–,–,–,–,–
Nc1nc(-c2ccccn2)c(-c2ccnc3ccccc23)s1 [GW548057],16,15,2,14,27,33,1,12,0,21,–,–,–,–,–,–,–,–,–
COc1ccc(-c2nc3n(c2-c2ccncc2)CCC3)cc1 [SKF-104493],–,–,–,–,–,–,–,–,–,0,0% and 20%,40% and 46%,9% and 12%,19% and 0%,21% and 5%,29% and 0%,10% and 28%,7% and 0%,2% and 0%
Clc1cccc(-c2nc(Nc3ccncc3)c3ccccc3n2)c1 [GW873004],25,10,0,0,0,0,20,51,1,32,–,–,–,–,–,–,–,–,–
O=C(CCO)NCCn1ccc2ncnc(Nc3ccc(Oc4cccc(C(F)(F)F)c4)c(Cl)c3)c21,0,7,0,0,0,0,0,18,0,3,–,–,–,–,–,–,–,–,–
COc1cc2c(Nc3cccc(NC(=O)c4ccccc4)c3)ncnc2cc1OCCCN1CCOCC1 [GSK223810],0,31,0,8,34,14,0,9,0,9,–,–,–,–,–,–,–,–,–
CN1c2ccc(-c3ccc(C(=O)NCCO)cc3)cc2-c2[nH]ncc2S1(=O)=O,1,13,0,27,0,41,8,25,49,0,–,–,–,–,–,–,–,–,–
FC(F)(F)c1ccc(-c2nn3ncccc3c2-c2ccnc(Nc3cccc(C(F)(F)F)c3)n2)cc1 [GW828205],0,0,0,0,0,0,0,16,0,0,–,–,–,–,–,–,–,–,–
Clc1cc(Nc2ncnc3cc[nH]c23)ccc1OCc1ccccn1,0,27,23,31,0,0,6,9,11,3,–,–,–,–,–,–,–,–,–
c1ccc(-c2ccc3c(-c4ccnc(Nc5ccc6c(c5)OCCO6)n4)cnn3n2)cc1 [GW818941],3,9,0,0,28,10,5,33,0,10,–,–,–,–,–,–,–,–,–
CSc1nn2c(=O)cc(N3CCOCC3)nc2n1Cc1cccc(Cl)c1Cl [GSK2347225],0,20,7,0,15,0,46,17,0,11,–,–,–,–,–,–,–,–,–
Nc1nccc2scc(-c3ccc4c(c3)CCN4C(=O)Cc3cc(F)ccc3F)c12 [GSK2587663],83,3,0,0,28,12,16,14,0,15,–,–,–,–,–,–,–,–,–
Nc1n[nH]c2nnc(-c3ccccc3)cc12 [SB-517389],0,17,17,0,0,0,0,4,38,5,–,–,–,–,–,–,–,–,–
Fc1ccc(Nc2nccc(-c3c(-c4ccc(Cl)cc4)nn4ncccc34)n2)cc1F [GW829058],0,12,29,37,20,33,14,25,3,2,–,–,–,–,–,–,–,–,–
O=C(c1ccc(-c2cc(-c3c[nH]nc3-c3ccccn3)ccn2)cc1)N1CCCC1 [GW792479],1,9,5,0,0,0,0,13,0,0,–,–,–,–,–,–,–,–,–
COc1ccc(Nc2nccc(N3CCC(NC(=O)c4cccc(NC(C)=O)c4)C3)n2)cc1 (stereo not shown) [GSK1379732],21,7,0,0,33,50,8,21,0,9,–,–,–,–,–,–,–,–,–
Cl.c1ccc(Cn2ncc3cc(Nc4ncnc5ccccc45)ccc32)cc1 [GW273749],7,74,8,6,12,21,10,3,0,8,–,–,–,–,–,–,–,–,–
NC(=O)c1sc(-n2cnc3ccccc32)cc1OCc1ccccc1F [GSK1024306],0,13,0,0,85,86,4,17,0,17,–,–,–,–,–,–,–,–,–
CCCc1ccc(S(=O)(=O)NC2CCN(c3ccnc(Nc4ccc(OC)cc4)n3)C2)cc1 (stereo not shown) [GSK1379737],0,0,0,0,12,28,5,4,0,0,–,–,–,–,–,–,–,–,–

Compound,%Inh [1] [%],%Inh [2] [%],%Inh [3] [%],%Inh [4] [%],%Inh [5] [%],%Inh [6] [%],%Inh [7] [%],%Inh [8] [%],%Inh [9] [%],%Inh [10] [%],%Inh ([1]; 1 µM),%Inh ([2]; 1 µM),%Inh ([3]; 1 µM),%Inh ([4]; 1 µM),%Inh ([5]; 1 µM),%Inh ([6]; 1 µM),%Inh ([7]; 1 µM),%Inh ([8]; 1 µM),%Inh ([9]; 1 µM)
O=C(Nc1n[nH]c2nc(-c3ccco3)c(Br)cc12)c1ccc(CN2CCCC2)cc1.O=C(O)[C@H](O)[C@@H](O)C(=O)O [SB-742352],33,47,0,0,0,0,12,10,8,0,–,–,–,–,–,–,–,–,–
Cl.Cn1ccc(-c2cccc(Nc3ccnc4cc(-c5nccs5)ccc34)c2)n1 [GW525701],0,16,23,0,26,39,0,0,0,24,–,–,–,–,–,–,–,–,–
CCc1nc(-c2cccc(C)c2)c(-c2ccnc(NC(=O)c3ccccc3)c2)s1,0,52,42,0,35,0,0,0,8,3,–,–,–,–,–,–,–,–,–
CNc1nccc(-c2c(-c3ccc(F)cc3)ncn2CCCN2CCOCC2)n1 [SB-222516],9,0,33,0,4,0,3,27,1,8,–,–,–,–,–,–,–,–,–
Fc1cccc(COc2ccc(Nc3ncnc4sc(-c5ccc[nH]5)cc34)cc2Cl)c1 [GW707818],34,31,0,16,27,21,8,10,0,99.9,–,–,–,–,–,–,–,–,–
CC(C)N1CCC(n2cnc(-c3ccc(F)cc3)c2-c2ccnc(N)n2)CC1 [SB-223132],4,48,0,0,1,0,0,14,0,7,–,–,–,–,–,–,–,–,–
FC(F)(F)c1ccc(-c2cc(-c3c[nH]nc3-c3ccccn3)ccn2)cc1 [GW599550],0,25,2,0,26,15,31,14,0,20,–,–,–,–,–,–,–,–,–
OCCOCCn1ccc2ncnc(Nc3ccc(Oc4cccc(Cl)c4)c(Cl)c3)c21,0,48,0,0,0,0,0,17,0,0,–,–,–,–,–,–,–,–,–
COc1ccc(Nc2nccc(N3CCC(NC(=O)Nc4ccc5c(c4)OCO5)C3)n2)cc1 (stereo not shown) [GSK1379745],0,0,0,0,12,9,34,13,0,0,–,–,–,–,–,–,–,–,–
CN1CCC(n2cnc(-c3ccc(F)cc3)c2-c2ccnc(NC3CCNCC3)n2)CC1 [SB-229482],0,0,45,7,35,25,0,14,0,1,–,–,–,–,–,–,–,–,–
Cl.Cl.c1ccc(-c2cc3ccncc3cc2OC2CCNCC2)cc1 [GSK1122999],31,17,9,1,94.6,91.6,33,11,39,27,–,–,–,–,–,–,–,–,–
CS(=O)(=O)CCNCc1nc(-c2ccc3ncnc(Nc4ccc(OCc5cccc(F)c5)c(Cl)c4)c3c2)cs1.Cl [GW583340],2,42,6,1,5,0,0,10,0,0,–,–,–,–,–,–,–,–,–
Cc1cc(N2CCC(NS(=O)(=O)c3ccc(F)cc3)CC2)nc(Nc2cccc(C#N)c2)n1.O=C(O)C(F)(F)F [GSK1653537],57,0,4,0,0,0,7,0,0,28,–,–,–,–,–,–,–,–,–
Cl.Fc1ccccc1COc1ccc(Nc2ncnc3ccc(-c4nnc(C(F)(F)F)o4)cc23)cc1Cl [GW424170],9,28,0,0,10,4,11,10,0,6,–,–,–,–,–,–,–,–,–
Nc1nc(-c2ccc3c(N)n[nH]c3c2)cc(N2CCC[C@@H](C(=O)Nc3ccccc3)C2)n1.O=C(O)C(F)(F)F.O=C(O)C(F)(F)F [GSK2288359],10,5,13,3,–,61,0,0,0,0,–,–,–,–,–,–,–,–,–
Fc1ccc(-c2ncn(CCCNCc3ccccc3)c2-c2ccncc2)cc1,9,0,29,26,27,32,0,0,32,0,–,–,–,–,–,–,–,–,–
C[C@@H]1CCN(C(=O)CO)C[C@@H]1N(C)c1ncnc2[nH]ccc12,0,0,0,12,16,23,0,88,0,0,–,–,–,–,–,–,–,–,–
O=C(Nc1ccccc1F)NC1CCN(c2ccnc(Nc3ccc(F)cc3)n2)C1 (stereo not shown) [GSK1379722],0,0,98.7,0,11,16,22,6,0,20,–,–,–,–,–,–,–,–,–
Cn1ccc2ncnc(Nc3ccc(Oc4cccc(Cl)c4)c(Cl)c3)c21,0,47,0,40,3,0,0,0,1,19,–,–,–,–,–,–,–,–,–
CC(C)(C)OC(=O)NC1CCCN(c2cc(-c3ccc4c(N)n[nH]c4c3)nc(N)n2)C1 (stereo not shown) [GSK2286096],0,8,14,0,0,0,0,0,0,0,–,–,–,–,–,–,–,–,–
